Measured values taken from PubChem BioAssay AID463173 (ICCB-Longwood Screening Facility, Harvard Medical School, 2010).
In all, about 52,000 compounds went through this assay and about 1,700 (3.3%) were called active. The sample holds actives, similar compounds and a random draw of the others, so the mix is not that of the screen. Cut-off read from the data, not from the text of the source: active = survival mostly below about 52% (no sharp cut-off); inactive = mostly above about 56%.

test system: Wild type; experiment: S. aureus survival, RN4220 and DeltatarO strains – OD600, teichoic acid synthesis inhibitors, primary screen (AID 463173); conditions: S. aureus RN4220 wild type/DeltatarO growth, OD600, 18 h, active compounds read low, screened at 18.75 µg/mL (by protocol)

SMILES	survival
CC(C)CCOc1ccc(C2N=C(N)Nc3nc4ccccc4n32)cc1 (centres undefined)	-15% (active)
COc1cc(C(=O)OCn2c(=O)oc3ccccc32)cc(OC)c1OC	101% (inactive)
CCc1ccccc1N(CC)C(=O)c1cc2c(s1)-c1ccccc1OC2	9% (active)
CCOC(=O)c1c(Nc2ccc(C)cc2)nnc(-c2ccccc2)c1-c1ccccc1	2% (active)
CC(=O)Nc1c(C)nn(-c2ccccc2)c1N1CCC(C(=O)Nc2ccc(C)cc2Cl)CC1	71% (inactive)
Cc1ccn2c(Nc3ccccc3C)c(-c3cccnc3)nc2c1	71% (inactive)
CC(=O)c1nn(-c2ccc(OC(F)(F)F)cc2)nc1Nc1ccc(C)cc1	96% (inactive)
COc1ccc(CNc2nc3c(-c4ccccc4)nnn3c3ccccc23)cc1	90% (inactive)
CCOc1ccc(NC(=O)c2c(Nc3ccccc3C)sc(C(=O)c3ccccc3)c2N)cc1	83% (inactive)
Nc1cc(=O)nc(SCC(=O)Nc2ccccc2)n1CCc1ccccc1	69% (inactive)
CCCCn1c(SCC(=O)NCc2ccc(C)cc2)nc2c(sc3ccccc32)c1=O	69% (inactive)
C/C(=N/OCC(=O)Nc1sc2c(c1C#N)CCCC2)c1cccs1	111% (inactive)
COc1cc(NC(=O)CN(C)S(=O)(=O)c2ccc3c(c2)CCCC(=O)N3)cc(OC)c1OC	81% (inactive)
CC1Cc2ccccc2N1C(=O)c1cc2sccc2n1Cc1ccc(F)cc1 (centres undefined)	119% (inactive)
O=C(NCc1ccccc1Cl)c1ccc2oc(=O)n(Cc3ccccc3)c2c1	81% (inactive)
Cc1cccc(C)c1OCCn1c(CCNC(=O)C2CCCCC2)nc2ccccc21	65% (inactive)
Cc1nc(SCc2cccc(Cl)c2)nc2c1CCCC2	-8% (active)
O=C(COc1ccccc1)NCc1ccc2c(c1)CCN2C(=O)c1ccc(Cl)cc1	82% (inactive)
O=c1c2cc3c(nc2ncn1Cc1ccc(Cl)cc1)CCCC3	76% (inactive)
Cc1ccc(CNS(=O)(=O)c2cc(Br)cc3c2N(C(=O)C2CC2)CC3)cc1	66% (inactive)
CCSc1nnc2n(-c3cccc(C)c3)c(=O)c3c4c(sc3n12)CCCC4	81% (inactive)
COc1cc2nc(SCC(=O)Nc3c(C)cc(C)cc3C)n3nc(CCn4c(C)nc5ccccc54)nc3c2cc1OC	91% (inactive)
O=C(COc1ccccc1F)Nc1ccccc1OCc1cc(=O)n2ccccc2n1	79% (inactive)

SMILES	survival
Cc1ccc(C(=O)N2c3ccc(C)cc3C(C)(c3ccccc3)CC2(C)C)cc1 (centres undefined)	2% (active)
COc1ccc(NC(=O)N(Cc2ccco2)C2CCN(C(C)=O)CC2)c(OC)c1	85% (inactive)
Cc1cc(C)cc(Nc2cc(C(=O)NCc3ccccc3)c3ccccc3n2)c1	139% (inactive)
CCN(CC)S(=O)(=O)N1CCN(S(=O)(=O)N2CCOCC2)CC1	118% (inactive)
CC1CCN(c2nc(-c3ccc(C(C)(C)C)cc3)nc3ccccc23)CC1	3% (active)
CCCN(C(=O)CCc1nc(-c2ccccc2F)no1)c1ccc(CC)cc1	-2% (active)
CCn1cc2nc(SCc3cccc(OC)c3)n(Cc3ccc(Cl)cc3)c(=O)c2n1	10% (active)
Cc1cccc(OCC(=O)Nc2ccc(C(=O)OCc3cc(=O)n4nc(C5CC5)sc4n3)cc2)c1	-4% (active)
O=C(CSc1nc2cc(C(=O)NC3CCCC3)ccc2c(=O)n1CC1CCCO1)c1ccc(F)cc1 (centres undefined)	70% (inactive)
CC(=O)N1c2ccc(S(=O)(=O)N3CCCCCC3)cc2CC1C(=O)NCc1ccccc1F (centres undefined)	131% (inactive)
CCS(=O)(=O)c1ncc(Cl)c(C(=O)Nc2ccc(S(=O)(=O)N(C)c3ccccc3)cc2)n1	8% (active)
Cc1cc(S(=O)(=O)C(CNC(=O)COc2ccccc2)c2cccs2)ccc1F (centres undefined)	153% (inactive)
CC(CCc1ccccc1)NC(=O)CSc1n[nH]c(-c2ccccc2)n1 (centres undefined)	71% (inactive)
O=C(CSc1nc(-c2ccccc2)cc(=O)[nH]1)c1ccccc1	119% (inactive)
CCN1CCN(c2oc(-c3ccc(COc4ccc(OC)cc4)o3)nc2C#N)CC1	75% (inactive)
O=C(CCN1CCOCC1)N1N=C(c2ccccc2)CC1c1ccco1 (centres undefined)	104% (inactive)
COC(=O)c1ccc(OC)c(CN2CCCN(Cc3ccc(C)cc3)S2(=O)=O)c1	-3% (active)
CCc1ccc(NC(=O)N(Cc2c[nH]c3ccccc23)C2CCCCC2)cc1	93% (inactive)
COc1ccc(N2CCN(S(=O)(=O)c3ccc(-c4ccno4)cc3OC)CC2)cc1	1% (active)
COC(=O)c1ccc([C@H]2Nc3ccc(S(=O)(=O)Nc4ccc(F)cc4)cc3[C@H]3C=CC[C@H]32)cc1	69% (inactive)
COc1ccc(Cc2nc3ccc(C(=O)NCCc4ccc(OC)c(OC)c4)cc3o2)cc1	68% (inactive)
CCOC(=O)N1CCc2c(sc(NCc3cccc(F)c3)c2C(=O)Nc2ccc(OC)cc2OC)C1	68% (inactive)
O=C(Nc1ccccc1NC(=O)c1cccs1)c1cccs1	111% (inactive)

SMILES	survival
COc1ccc(CCNC(=O)CSc2nc3ccccc3nc2Cc2ccc(C)cc2)cc1OC	52% (inactive)
O=C(C1c2ccccc2Oc2ccccc21)N1CCCCC1	103% (inactive)
CC(C(=O)N1CCCCC1)N1CCC(N2CCCCC2)CC1 (centres undefined)	93% (inactive)
CCc1ccc(NC(=O)CC(NCc2cccnc2)C(=O)O)cc1 (centres undefined)	74% (inactive)
Cn1ccc2cc(S(=O)(=O)N3CCN(C(=O)Nc4cccc(F)c4)CC3)ccc21	74% (inactive)
CCCCOc1cccc(C(=O)Nc2sc3c(c2C(=O)OCC)CCCC3)c1	72% (inactive)
CCOC(=O)c1c(Nc2cccc(C)c2)nnc(-c2ccccc2)c1-c1ccccc1	0% (active)
COCC(C)NC(=O)C1=CC(c2ccc3c(c2)OCO3)=NS(=O)(=O)N1C (centres undefined)	103% (inactive)
CC(=O)OC(COc1ccccc1)Cn1cnc2cc(C)c(C)cc21 (centres undefined)	125% (inactive)
COc1cccc(CNc2ccc3c(c2)ncn3C)c1OC	121% (inactive)
O=C(OCc1cc(=O)n2nc(C3CC3)sc2n1)c1cccc(NC(=O)c2ccccc2Cl)c1	57% (inactive)
COc1ccccc1CNC(=O)c1ccc2c(c1)N(Cc1cccc(Cl)c1)C(=O)c1ccccc1S2(=O)=O	10% (active)
COc1ccc(Nc2nnc(-c3ccc(C)c(S(=O)(=O)NCCO)c3)c3ccccc23)cc1C(N)=O	70% (inactive)
O=C(NCC1COc2ccccc2O1)c1cn(Cc2ccc(F)cc2)nn1 (centres undefined)	107% (inactive)
COc1ccccc1CNc1nc2ccccc2c2nc(-c3cccnc3)nn12	67% (inactive)
COc1ccc(CNS(=O)(=O)c2ccc(F)c(C(=O)Nc3c(C)cc(C)cc3C)c2)cc1	80% (inactive)
CCOCCc1nn2c(=O)cc(COC(=O)c3ccc4c(c3)OCO4)nc2s1	133% (inactive)
Cc1ccc(NC(=O)Cn2c(=O)n(Cc3ccco3)c(=O)c3ccc(C(=O)NC4CCCC4)cc32)c(C)c1	87% (inactive)
Cc1ccc(/C=C/c2nc3ccccc3n2S(=O)(=O)c2ccc(Br)cc2)cc1	70% (inactive)
COc1cc(C2CC(=O)N(Cc3ccc(F)cc3)c3ccccc3S2)cc(OC)c1OC (centres undefined)	72% (inactive)
Cc1ccc(S(=O)(=O)c2cn(C)c3cc(N4CCCCC4)c(F)cc3c2=O)cc1	74% (inactive)
Cc1c(C(=O)Nc2ccc(F)c(F)c2)oc2ccc(S(=O)(=O)N(C)C3CCCCC3)cc12	74% (inactive)
CCc1ccc(N2CCn3c2nc2c3c(=O)n(CCCc3ccccc3)c(=O)n2C)cc1	88% (inactive)

SMILES	survival
COc1ccc(S(=O)(=O)n2nc(C)c(S(=O)(=O)N3CCCCCC3)c2C)cc1OC	1% (active)
COc1ccccc1NC(=O)c1cnn(-c2ccccc2)c1-n1cccc1	99% (inactive)
COC(=O)c1c(NC(=O)CCCOc2ccccc2)sc2c1CCC(C)C2 (centres undefined)	20% (inactive)
Cc1ccc(C)c(S(=O)(=O)c2cn(C)c3cc(F)c(F)cc3c2=O)c1	81% (inactive)
CCc1ccc(NC(=O)Cn2c(=O)n(CCCC(=O)NCc3ccccc3Cl)c(=O)c3ccccc32)cc1	136% (inactive)
Cc1cn2c(=O)cc(COC(=O)COc3ccc(F)cc3)nc2s1	81% (inactive)
COc1ccccc1-n1nc(-c2ccccc2)c2cnc3c(F)cc(F)cc3c21	119% (inactive)
COc1cccc(NC(=O)CSC2=Nc3ccccc3N=C(c3ccc(F)cc3)C2)c1	69% (inactive)
COc1ccc2c(c1)CCc1c(C(=O)Nc3c(C)nn(Cc4ccccc4C)c3C)noc1-2	26% (inactive)
CCOc1ccc(C(=O)NCc2ccc3c(c2)CCN3C(=O)c2ccccc2)cc1	-4% (active)
Cc1ccc(OCC(=O)Nc2ccc3nc(SCCOc4ccccc4)sc3c2)cc1	99% (inactive)
COCCNC(=O)C1=CC(c2ccc3c(c2)OCO3)=NS(=O)(=O)N1C	103% (inactive)
CCCCNC(=O)C1CCN(S(=O)(=O)c2ccc3c(ccn3CC)c2)CC1	124% (inactive)
CCOc1ccc(CNC23CN4CN(CN(C4)C2)C3)cc1	99% (inactive)
COc1cccc(C(=O)N(Cc2ccco2)c2ccccn2)c1	103% (inactive)
Cc1ccc(O)c(C(CC(=O)NCC2(c3ccccc3)CCCC2)c2ccccc2)c1 (centres undefined)	6% (active)
COC(=O)c1c(NC(=O)COc2cc(C)c(Cl)c(C)c2)sc2c1CCCC2	140% (inactive)
COc1ccc(CNCCSc2nnnn2-c2ccccc2)cc1	83% (inactive)
CN(C)S(=O)(=O)c1ccc(S(=O)(=O)N2CCC(c3nc4c(nnn4Cc4cccc(F)c4)c(=O)[nH]3)CC2)cc1	113% (inactive)
Cc1ccccc1Cn1cnc2nc3c(cc2c1=O)CC(C)CC3 (centres undefined)	0% (active)
